Only some compounds are listed: those with a hit (about 7.4% of all), similar ones and a draw of the others.
Rab9 prom act = qHTS Assay for Rab9 Promoter Activators; Huh7 Rab9 promoter-luciferase reporter, luminescence, 24 h; Potency, µM (doses to about 9.22 µM), without a hit: top-dose activation, negative = inhibition, usual class: activators; 2.8% of 320,000 active; AID 485297, 2010; note: % of control where 0% means no effect; nearly all actives have a fitted effect of over 60% in size
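Stable Rab9-luc Huh7, 1500 cells/well, 2 h settle; cmpd in DMSO, 24 h, 37 °C/5% CO2; luciferase reagent 10 min RT; luminescence.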
NPC1 prom act = qHTS Assay for NPC1 Promoter Activators; Huh7 NPC1 promoter luciferase reporter, 24 h; Potency, µM (series often up to 9.22 µM), inactives show at the highest dose activation, most hits filed as activators; 2.4% of 320,000 active; note: % of control where 0% means no effect; nearly all actives have a fitted effect of over 60% in size
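In 1536-well qHTS, Huh7 cells harboring an NPC1 promoter–luciferase construct received compound for 24 h; activation was quantified by luminescence following luciferase reagent addition.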
p53 reactivator = qHTS assay for re-activators of p53 using a Luc reporter | H1299 p53-A138V BP100-luciferase reporter, luminescence, 24 h | Potency, µM (doses to about 92.2 µM), without a hit: at the top dose activity change, positive = activation, hits mostly activators | 0.063% of 320,000 active | AID 504706, 2011; note: % of control where 0% means no effect; nearly all actives have a fitted effect of over 45% in size
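p53-null H1299 cells stably carrying temperature-sensitive p53-A138V and a BP100-luciferase reporter were pinned with compounds (4-point, 1:5 series) and held 24 hrs at 37 deg C. Luminescence was read 10 min after detection reagent.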
SMN2 splice up = qHTS Assay for Enhancers of SMN2 Splice Variant Expression; HEK293 SMN2-luciferase splicing reporter, luminescence, 30-36 h; Potency, µM (titrated, usually from 46.1 µM), inactives show top-dose activity change, positive = activation, usual class: activators; 2.8% of 210,000 active; AID 1458, 2008; note: % of control where 0% means no effect; nearly all actives have a fitted effect of over 55% in size
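HEK293 cells carry an SMN2 […]–luciferase reporter in which exon 7 inclusion puts luciferase in frame. Cells were plated 10-12 h before compound addition, then incubated 30-36 h at 37C. ONE-Glo luminescence was read; sodium butyrate at 4.5 mM final served as control.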
FLuc counter = qHTS profiling assay for firefly luciferase inhibitor/activator using purifed enzyme and Km concentrations of substrates (counterscreen for miR-21 project) | Luciferin 4-monooxygenase (Photinus pyralis), P08659 | purified FLuc, Km substrates, luminescence inhibition | Potency, µM (doses to about 57.5 µM), for the others: at the highest dose activity change, negative = inhibition, actives largely listed as inhibitors | 6.9% of 360,000 active | AID 588342, 2011;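 note: plate controls were vehicle for no effect and reference inhibitor for full effect; nearly all actives have a fitted effect of over 55% in size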
Target sequence (P08659 whole entry, looked up): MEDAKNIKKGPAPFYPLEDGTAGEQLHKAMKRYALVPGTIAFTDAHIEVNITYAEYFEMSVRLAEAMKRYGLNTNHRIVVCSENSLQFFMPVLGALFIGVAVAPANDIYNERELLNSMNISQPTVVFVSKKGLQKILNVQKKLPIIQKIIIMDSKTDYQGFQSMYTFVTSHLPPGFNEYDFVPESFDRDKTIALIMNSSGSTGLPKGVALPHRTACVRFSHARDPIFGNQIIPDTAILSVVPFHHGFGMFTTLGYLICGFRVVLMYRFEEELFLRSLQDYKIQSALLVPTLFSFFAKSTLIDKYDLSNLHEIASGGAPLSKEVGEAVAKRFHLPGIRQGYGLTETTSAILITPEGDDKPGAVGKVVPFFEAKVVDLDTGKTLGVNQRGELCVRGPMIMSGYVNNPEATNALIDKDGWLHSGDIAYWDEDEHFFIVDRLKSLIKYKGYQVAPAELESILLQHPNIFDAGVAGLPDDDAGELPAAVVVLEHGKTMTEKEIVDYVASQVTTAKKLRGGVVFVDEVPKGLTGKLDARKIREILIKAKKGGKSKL
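Purified P. pyralis luciferase, 10 nM final, with Km-level 10 uM D-luciferin and 10 uM ATP in 50 mM Tris acetate pH 7.5, 10 mM Mg acetate, 0.01% Tween-20, 0.05% BSA; 6-point qHTS titration about 60 µM downward; luminescence read.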
ELG1 genotoxic = qHTS screen for small molecules that induce genotoxicity in human embryonic kidney (HEK293T) cells expressing luciferase-tagged ELG1. Potency, µM (titrated, usually from 46 µM), for inactives: at the highest dose activity change, positive = activation, most hits filed as activators. 1.3% of 330,000 active. HEK293T ELG1-luciferase reporter, luminescence, 16 h; note: % of control where 0% means no effect; nearly all actives have a fitted effect of over 60% in size
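Screening used a luciferase reporter fused to human ELG1 in HEK293T cells. Luminescence was read on a CCD plate imager after 16 hr exposure and 30 min ONE-Glo incubation.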
The depositor's hits bear a star; ? = inconclusive; . = not tested or not shown; [ ] = another dose, or the depositor's remark. Calls come from the whole dose curve; as a rule, active = well fitted curve in the direction sought with a large enough effect; inconclusive = small, poorly fitted or top-dose-only effect, or another doubt; inactive = no such curve, though single readings can be large; an effect the other way counts as inactive or inconclusive. Potency is the fitted concentration of half-maximal effect.

SMILES | Rab9 prom act | NPC1 prom act | p53 reactivator | SMN2 splice up | FLuc counter | ELG1 genotoxic
O=C(CNc1ccccc1F)N/N=C/C1CC=CCC1 (stereo not given) | -3% | -2% | 1% | 1% | -11% | 2%
CCN(CC)S(=O)(=O)c1ccc2c(c1)nc(CN(C)C(=O)Nc1ccc(C)c(F)c1)n2C | . | . | . | . | -11% | .
CN(C)c1ccc(-c2cc(NCc3cccnc3)ncn2)cc1 | . | . | . | 10µM* | . | .
CCC1(C)CC(=O)c2c(ccc3oc(C(=O)NCc4ccccc4)c(C)c23)O1 (stereo not given) | . | . | . | 22µM* | 9.5µM* | .
COc1ccc(NC(=O)/C=C/c2cccc(F)c2)cn1 | 2.2µM* | 2µM* | ? | 11µM* | 7.6µM* | ?
COc1ccc(CSc2nc3ncccc3[nH]2)cc1 | . | . | . | . | 19µM* | .
C=C1C=C(C(F)F)n2ncc(C(=O)NCCc3ccccc3Cl)c2N1 | . | . | . | . | 12% | .
Brc1ccc(-c2ccc(C3Nc4cccc5cccc(c45)N3)o2)cc1 | 4% | -3% | -9% | . | -5% | -2%
COc1ccc(-c2nc(NC3=NCCCCC3)sc2C)cc1 | -4% | 2% | -2% | -10% | ? | -3%
CC(=O)O/N=C(\N)c1ccc(-c2csnn2)cc1 | 26% | 17% | 14% | . | ? | ?
COc1cc(-c2cc3n(C)c(C)c(CCC(=O)NC4CCCCC4)c(=O)n3n2)cc(OC)c1OC | . | . | . | . | -14% | .
CCOc1ccc(S(=O)(=O)N2CCC(C(=O)OC(C)C(=O)N(C)C3CCCCC3)CC2)cc1 (stereo not given) | 0% | 0% | 9% | . | -1% | -12%
Cc1nc2cc(-c3ccccc3)[nH]n2c(=O)c1C | ? | -35% | . | . | 13µM* | 21µM*
COc1cccc(C(=O)Nc2ccc(-c3nnc(-c4ccco4)o3)cc2)c1 | 28% | -4% | 0% | -25% | 0% | 16%
CC1Cc2ccccc2N1S(=O)(=O)c1cccc(C(=O)N2CCN(c3ncccn3)CC2)c1 (stereo not given) | 25% | -11% | -3% | 0.56µM* | 2% | -14%
CC(=O)O[C@H]1C[C@H]2CC[C@@H]3[C@@H](CC[C@]4(C)[C@H](OC(C)=O)[C@H]([N+]5(C)CCCCC5)C[C@@H]34)[C@]2(C)C[C@H]1[N+]1(C)CCCCC1 | . | . | . | -12%[20.6 µM] | . | .
CCOc1cccc(C(=O)Nc2cccc(-c3nnc(-c4ccccc4)o3)c2)c1 | 6% | 1% | 4% | -15% | 6.7µM* | -9%
COc1ccc(OC)c(/C=C2\Oc3cc(OCC(=O)N4CCC(C(=O)O)CC4)ccc3C2=O)c1 | -17% | -4% | 7% | . | -19% | 0%
COc1ccc(NC(=O)COC(=O)c2c3c(nc4ccccc24)CCCC3)cc1 | -4% | 4% | -3% | -29% | ? | 5%
Cn1c(O)c(C=Nc2ccc(Br)cc2)sc1=O | 4.5µM* | ? | ? | 2.8µM* | ? | ?
O=C(CCN1C(=O)C2CCCCC2C1=O)Nc1nc(-c2ccccc2)cs1 (stereo not given) | ? | 22% | 0% | . | 0% | -3%
N#C/C(=C\c1ccc(-c2ccccc2[N+](=O)[O-])o1)C(N)=O | -1% | -2% | -4% | . | 3% | 0%
COc1ccc(-c2nnc(SCC(=O)c3cccs3)o2)cc1 | 2.2µM* | 3.5µM* | 26% | 16% | 2.4µM* | 10µM*
CCC1=C2CC[C@H]3C(=O)N(C)C(=O)[C@H]3[C@H]2[C@@]2(C)C(=O)N(CC3CC3)C(=O)N2C1=O | . | . | . | -5% | . | .
COc1cc(OC)c(NC(=O)C2CCCN(c3ncnc4c3nc3n4CCCCC3)C2)cc1Cl (stereo not given) | . | . | . | . | -16% | .
SMILES | Rab9 prom act | NPC1 prom act | p53 reactivator | SMN2 splice up | FLuc counter | ELG1 genotoxic
CS(=O)(=O)C1=NSC2=NC(=O)/C(=C\c3ccc(OS(=O)(=O)c4ccccc4)cc3)C(=N)N21 | -2% | 0% | 22% | . | -11% | 3%
COCCNC(=O)NC(=O)COC(=O)Cc1ccc2c(c1)OCCO2 | -5% | -1% | -5% | 10% | 3% | 4%
CCOC(=O)N1CCN(C(=O)CNC(=O)c2nn(-c3ccc(OC)cc3)c(=O)c3ccccc23)CC1 | ? | 6% | ? | 25% | 3.8µM* | 0%
O=C(NC12CC3CC(CC(C3)C1)C2)c1cccc(OC(F)F)c1 | 2%[1.84 µM] | 25% | 16% | . | 15µM* | 0%
CC1=NN(c2nc(-c3ccc(C)cc3)cs2)C(=O)C1N=Nc1cccc(C)c1 (stereo not given) | ? | 28% | 21% | 1%[1.84 µM] | ? | 1%
COC(=O)c1ccc(C(=S)N2CCOCC2)cc1 | 3% | 3% | 4% | 1% | 9% | 0%
Cc1cccc(OCC(=O)Nc2ccc3c(c2)OCO3)c1C | 7% | 9% | 30% | 0% | 19µM* | 9%
c1ccc(C2Nc3ccccc3-c3nc4ccccc4n32)nc1 (stereo not given) | -1% | -6% | -4% | -8% | ? | 2%
O=C(Nc1ccc(F)cc1F)NC1CCCCCCC1 | ? | ? | 19% | . | 12µM* | ?
Oc1c(/C=N/Nc2cccc3cccnc23)ccc2ccccc12 | 3.2µM* | ? | ? | 11µM* | ? | ?
CCc1ccc(C(=O)c2cn(CC(=O)Nc3cc(C)ccc3C)c3nc(C)ccc3c2=O)cc1 | . | . | . | . | -4% | .
Cc1c(C(=O)Nc2cnccn2)oc2ccccc12 | 29% | 14% | ? | 11µM* | 15µM* | ?
CC(=O)Nc1ccc(S(=O)(=O)N2CCN(c3nc4ccccc4n3CC(C)C)CC2)cc1 | -1% | -21% | -7% | . | -1% | -2%
CNC(=O)c1c(NC(=O)c2ccc(S(=O)(=O)N3CCCC(C)C3)cc2)sc2c1CCC2 (stereo not given) | . | . | . | . | -6% | .
Cc1ccc(-c2nc(-c3cccnc3)no2)c(C)c1 | 1.8µM* | 2µM* | . | 16µM* | ? | 5.2µM*
O=C1/C(=C/c2ccco2)Cc2ccccc21 | 0% | -2% | ? | -1% | 13µM* | ?
CC(/C=N/Nc1ccc2nncn2n1)=C\c1ccccc1 | 12% | 2% | 5% | . | 15µM* | 5%
CCc1cc(C(=O)NNC(=S)NC2CCCCC2)cs1 | 3.5µM* | 3.5µM* | 10% | . | -11% | -4%

Source: PubChem
